# Assay outcomes as filed in PubChem BioAssay.
# Hits are enriched below; roughly 21% of the tested compounds scored in any of these assays.
# CYP2C19 activ: increases human CYP2C19 enzyme activity | recombinant CYP2C19, luciferin-H EGE luminescence; stronger effect = higher value; 0 = fully inhibited enzyme, 1 = untreated enzyme | 96,000 tested, under 10 active | activation factor at 5 µM | P33261 | AID 1025;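 active = activation factor of at least 2 at 5 µM in the primary screen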;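 note: 0 = wells with 2.5 mM tranylcypromine and 1 = vehicle-only wells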
# MRP1 act: activates MRP-1. H69AR cells + doxorubicin, viability rescue, CellTiter-Glo. viability increase, % at 10 µM. 0.61% of 140,000 active. AID 799;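 active = viability gain under doxorubicin at or above a set limit, the compound median plus 3 SD, cut at about 4.7% in these data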;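 note: MRP-1 overexpressing cells given doxorubicin 25 µM after compound pretreatment; 18-22 h compound pretreatment then 72 h with doxorubicin before readout; 0% = doxorubicin-only wells and 100% = vehicle-treated cells without doxorubicin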
# CYP2C19 inh: blocks human cytochrome P450 2C19; CYP2C19 Supersomes, luciferin-H EGE luminescence, 30 min; inhibition, % at 5 µM; 21% of 96,000 active; AID 778;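 active = CYP2C19 inhibition above a set limit at 5 µM in the primary screen, cut at about 50% in these data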;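 note: plate controls were negative control wells for no effect and 2.5 mM tranylcypromine positive control for full effect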
# MRP resist rev: MRP-mediated drug resistance reversal | H69AR cells + 2 uM doxorubicin, CellTiter-Glo, 72 h | differential viability (reversal), % at 10 µM | 0.04% of 85,000 active;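 active = viability drop by adding the cancer drug above about 55%, with treated viability meeting a 40% cutoff, limit read from the data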;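 note: viability without doxorubicin minus viability with 2 µM doxorubicin for each compound; larger differential means the compound sensitizes cells more to doxorubicin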
# CYP2C9 inhib: inhibitors of human CYP2C9; P11712; CYP2C9 Supersomes, luciferin-H conversion, luminescence; inhibition, % at 5 µM; 20% of 96,000 active; AID 777;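 active = blocking of liver enzyme CYP2C9 beyond about 50% at 5 µM, limit read from the data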
# Target sequence (P11712 whole entry, looked up): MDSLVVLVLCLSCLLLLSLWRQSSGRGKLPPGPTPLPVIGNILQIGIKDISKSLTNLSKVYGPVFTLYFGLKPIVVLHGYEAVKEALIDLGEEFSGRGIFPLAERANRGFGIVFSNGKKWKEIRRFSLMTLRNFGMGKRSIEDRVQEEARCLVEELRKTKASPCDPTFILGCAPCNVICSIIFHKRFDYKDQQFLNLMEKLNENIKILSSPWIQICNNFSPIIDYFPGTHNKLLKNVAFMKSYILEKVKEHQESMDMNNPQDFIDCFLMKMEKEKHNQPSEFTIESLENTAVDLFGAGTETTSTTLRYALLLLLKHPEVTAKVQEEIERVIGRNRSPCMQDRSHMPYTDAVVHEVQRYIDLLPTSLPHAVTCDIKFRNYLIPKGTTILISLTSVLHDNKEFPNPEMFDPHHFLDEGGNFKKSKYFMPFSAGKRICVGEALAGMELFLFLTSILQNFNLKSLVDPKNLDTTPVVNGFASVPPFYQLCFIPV
# CYP2C9 act: activators of human CYP2C9; activation factor at 5 µM; P11712; AID 1024; 1.4% of 96,000 active; recombinant CYP2C9, luciferin-H conversion, luminescence; stronger effect = higher value; factor 1 = untreated enzyme, 0 = blocked;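 active = activation factor of 2 or more for CYP2C9 at a 5 µM dose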;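 note: 0 = sulfaphenazole-blocked wells and 1 = vehicle-only wells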
# * hit, by the source's call; x = no result given.
SMILES,CYP2C19 activ,MRP1 act,CYP2C19 inh,MRP resist rev,CYP2C9 inhib,CYP2C9 act
O=C(CSc1ccc2ccccc2c1)Nc1ncccn1,x,2,x,x,x,x
COc1ccc(NC(=O)N2CCC(n3nnc4cc(C)ccc43)CC2)cc1,x,-1,x,11,x,x
O=C(O)CC/C(=N/NC(=O)c1cccs1)c1ccccc1,x,-1,x,x,x,x
CCN(CC)C(=O)CN1CCN(c2ccccc2F)CC1,0.6,-3,38,-7,3,1
Cc1cc2oc(C(=O)NCc3ccncc3)c(C)c2cc1C,0,0,98*,4,97*,0
COc1ccc(C)cc1S(=O)(=O)NC1CCCC1,0.2,0,83*,-2,26,0.7
CCOc1cc(-c2cc(-c3ccc(C)o3)nc(N)c2C#N)ccc1O,0.8,-1,18,-31,38,0.6
CCCN(CC1CC1)S(=O)(=O)c1ccc(-n2cnnn2)c(OC)c1,0,-1,100*,-9,8,0.9
O=C(C1CCC(=O)N1Cc1ccccc1Cl)N1CCN(c2cccc(Cl)c2)CC1 (centres undefined),0.9,-2,14,15,21,0.8
CCCn1c(SCc2ccon2)nc2ccccc2c1=O,0.1,-3,85*,-16,83*,0.2
Cc1noc(C)c1S(=O)(=O)N1CCC(C(=O)NC2CCN(Cc3ccccc3)CC2)CC1,1.1,-1,-6,13,-5,1
Cc1ccc(N(CC(O)CON=C2c3ccccc3-c3ccccc32)S(C)(=O)=O)cc1 (centres undefined),0.5,-3,47,-28,53*,0.5
COC(=O)C1=C(C)N(C)C(C)=C(C(=O)OC)C1c1ccccn1,0.7,-1,27,-7,82*,0.2
O=C(NCc1ccccc1)N1CCN(c2ccc(Cl)c(Cl)c2)CC1,1,-2,-3,2,22,0.8
CCN(CC)c1ncnc2sc(C(=O)N3CCN(c4ccccc4)CC3)c(C)c12,0.7,-2,26,-16,62*,0.4
CCNc1nc(-c2ccc(Cl)cc2)cs1,0.7,0,35,18,0,1
CCN(Cc1ccccc1)C(=O)CC1Oc2ccccc2NC1=O (centres undefined),0.1,0,88*,8,-67,1.7
O=C1C(CCCNC(=S)NCc2ccccc2)NC(=S)N1Cc1ccccc1 (centres undefined),x,-3,x,x,x,x
Cc1ccc(Cn2nc(C)c(NC(=O)CSc3nc4c(c(C(F)(F)F)n3)CCc3ccccc3-4)c2C)cc1,x,-5,x,x,x,x
CC(NS(=O)(=O)c1ccc(Br)cc1)C(c1cccs1)N1CCN(C)CC1 (centres undefined),0,-1,100*,10,-2,1
COc1ccc(N=C2SC(CC(=O)Nc3ccc(OC)cc3OC)C(=O)N2C)cc1 (centres undefined),0.5,1,49,15,52*,0.5
CC(C)(C)n1ncc2c(=O)n(CC(=O)N3CCN(c4ccccc4)CC3)cnc21,1,-1,-1,-2,1,1
Cc1ccc(C)c2[nH]c(=O)c(CCNC(=O)c3ccc(S(=O)(=O)N(C)C)cc3)cc12,0.8,-3,17,-10,59*,0.4
Cc1c(NC(=O)c2ccc(N3CCCC3)c([N+](=O)[O-])c2)cccc1-c1nc2ccccc2s1,0.8,0,18,x,56*,0.4
O=C(NCc1ccncc1)Nc1ccc(Cl)cc1Cl,0.1,-1,90*,-4,83*,0.2
SMILES,CYP2C19 activ,MRP1 act,CYP2C19 inh,MRP resist rev,CYP2C9 inhib,CYP2C9 act
CCOc1ncccc1C(=O)OCC(=O)Nc1c(C)cccc1C,0.5,0,52*,x,24,0.8
CCS(=O)(=O)N1CCN(C(=O)c2cccc(OC)c2)CC1,0.7,0,29,-15,-3,1
CC(C)(C)N(Cc1ccccc1)C(=O)CSc1nc2ccccc2c(=O)[nH]1,0.3,-2,66*,-10,82*,0.2
CN(C)Cc1cc(C(C)(C)c2cc(CN(C)C)c(O)c(CN(C)C)c2)cc(CN(C)C)c1O,x,-2,x,5,x,x
CCCCN(C)CCC(=O)Nc1ccc(F)c(F)c1,x,-1,x,x,x,x
Fc1ccc(NC(=S)N/N=C/c2ccc(F)c(F)c2)c(F)c1,0.5,0,54*,x,23,0.8
COC(=O)c1ccc(-c2ccco2)n1Cc1ccccc1Cl,0.8,0,16,-32,63*,0.4
Cc1cccc(C(=O)NCCN2CCN(c3ccccc3)CC2)c1,0.9,0,11,-24,12,0.9
COc1cc(CN/C(C)=C(\C#N)C(N)=O)cc(OC)c1OC,0.3,-3,67*,10,51*,0.5
O=C1Nc2ccccc2C12OCCS2 (centres undefined),0.8,0,17,-8,-16,1.2
COC(=O)C1=C(C)N(C)C(C)=C(C(=O)OC)C1c1ccccc1C,0,-1,98*,21,96*,0
CCOc1ccccc1Nc1nc(N)nc(CSc2nccc(C)n2)n1,1,0,4,-7,-60,1.6
CCOC(=O)C1CCN(S(=O)(=O)C(F)(F)c2nc3ccccc3s2)CC1,0,-1,95*,9,65*,0.4
Cc1cc(O)c(C(C)C)cc1N=C1CSC(=O)N1,1,-2,3,16,38,0.6
Cn1c(=NC(=O)CSCC(=O)N2CCCC2)sc2ccccc21,0.7,-2,27,12,-10,1.1
COc1ccc(OCCN2C(=O)NC(C)(c3ccc(C)cc3)C2=O)cc1 (centres undefined),x,-2,x,5,x,x
Nn1cnc2c(c1=O)C1(CCCCC1)Cc1ccccc1-2,x,-2,x,x,x,x
CC(C)c1ccc(NC(=O)CSc2nc(-c3ccccc3F)nc3nc[nH]c23)cc1,x,-1,x,x,x,x
COC(=O)C1(C(=O)OC)NOC2C(=O)N(c3ccccc3)C(=O)C21 (centres undefined),1,-1,1,x,0,1
CCOc1cccc(C(=O)N2CCCCC2c2cccnc2)c1 (centres undefined),0.6,-1,43,2,-108,2.1*
COc1ccc(N=C2S/C(=C\c3ccc(N4CCOCC4)o3)C(=O)N2CCc2c[nH]c3ccccc23)cc1,0.7,-8,32,x,64*,0.4
CCNc1nc(OCCNS(=O)(=O)c2cc(C)ccc2C)nc(N(C)C)n1,0.4,-1,58*,-9,18,0.8
COc1ccc(N2CC(NC(=O)NCCC(C)C)CC2=O)cc1 (centres undefined),x,-1,x,x,x,x
Cc1cccc(N(CC(=O)NC2CCCC2)C(=O)CS(=O)CC(=O)Nc2ccc3c(c2)OCO3)c1 (centres undefined),0.7,0,35,11,88*,0.1
